Among the data in PubChem BioAssay (EPA / NIEHS) are outcome and AC50 values, retold here.

Active and inactive are the calls of the source. The calls were made as follows: active = hit-call score of the fitted dose curve at least 0.9, where 1 is the maximum; inactive = score below 0.9.

Read-out in this assay: sulfotransferase 2A1 (SULT2A1), SULT2A1 (gene 6822)
Description: LTEA_HepaRG_SULT2A1: Life Technologies and Expression Analysis (LTEA) Assay for sulfotransferase 2A1 (SULT2A1) using HepaRG (AID 2283531). As to conditions: mRNA level, 48 h; actives raise or lower the signal. As for the experimental part:
LTEA_HepaRG is a cell based, multiplexed-readout assay that uses HepaRG, a human liver cell line, with measurements taken at 48 hours after chemical dosing on a 96-well plate.LTEA_HepaRG_SULT2A1 is one of 102 assay component(s) measured in the LTEA HepaRG cell culture assay. It is a marker of NR mediated transport.Data from the assay component LTEA_HepaRG_SULT2A1 was analyzed into 1 endpoint. This assay endpoint, LTEA_HepaRG_SULT2A1, was analyzed with bidirectional fitting relative to DMSO as the negative control and baseline of activity. Using a type of inducible reporter, measures of mRNA induction for gain or loss-of-signal activity can be used to understand regulation of transcription factor activity. To generalize the intended target to other relatable targets, this assay endpoint is annotated to the transferase intended target family, where the subfamily is sulfotransferase.
A total of 1060 chemcials from the ToxCast library were tested in eight-point concentration-response experiments. Cell culture and cytotoxicity assays were conducted at Thermo Fisher Scientific's Custom Services facility (Madison, WI). A single lot of human HepaRG cells (Thermo Fisher Scientific, Frederick, MD) was used for the cell culture experiments. 96-well format collagen type I coated plates of human HepaRG cells were prepared using established methods. Briefly, cryopreserved HepaRG cells were thawed, plated at a density of approximately 100,000 cells/well in HepaRG Thaw, Plate, and General Purpose media (HPRG770, Thermo Fisher Scientific), and incubated for 48 hours. 0.5% DMSO was selected as vehicle control to balance the requisite need of DMSO in HepaRG cultures to maintain differentiation (for example, baseline metabolism, proportions of hepatocytes vs. cholangiocytes), while enabling further hepatic receptor pathway activation (for example, PXR and CAR) in response to chemical exposure. 48 hours after plating, the culture medium was replaced with HepaRG Serum-Free Incudtion Media. Cells were exposed to each test chemical in duplicate and maintained in CO2 incubators for another 48 hours. Chemical plates were thawed to room temperature and 200x concentrations of treatment groups were prepared. 8-point conentration-reponse curves were made with the highest exposure at 100 uM, followed by half-log dilutions, all in 0.5% DMSO. Each test plate contained variouse controls, induction positive controls (1mM phenobarbital), cytotoxicity positive controls ([…] aflatoxin B1), vehicle controls (0.5% DMSO), and total lysis controls (0.5% DMSO). Cell morphology images were taken using an Essen IncuCyte FLR automated microscope, with six 96-well plates imaged in about 24 minutes. Images were captured and exported and JPEG files. Spent culture media was transfered to black-well plates for the LDH assay, and remaining media was sorted at -80 C for later use. Cells were treated with RLT buffer and frozen until shipped for gene expression analysis. Total RNA was isolated from the cell suspension in 75 uL of Buffer RLT (Qiagen, Germantown, MD 20874) by Quintiles/Expression Analysis (Durham, NC) using a custom isolation procedure. Total RNA from each plate well was transferred to a preamplification plate. Fluidigm's 96.96 Dynamic ArrayTM (Fluidigm, Amsterdam, the Netherlands) technology was used for gene expression analyses by quantitative reverse transcription polymerase chain reaction (qRT-PCR, performed by Quintiles/Expression Analysis, Durham, NC)89. Standard TaqManTM Assays (Applied Biosystems/ThermoFisher Scientific, Foster City, CA) were used to assess the expression of 93 genes selected based on their selectivity and sensitivity to important hepatic receptors known to be modulated by environmental chemicals; importance in human hepatocyte functionality; and hepatotoxicity. […]
Take `CC(O)CN(CCN(CC(C)O)CC(C)O)CC(C)O` (stereo not given): the call was inactive.

For `O=C(O)c1cc(N=Nc2ccc(S(=O)(=O)Nc3ccccn3)cc2)ccc1O`, the compound was classed as inactive.

As to `CC(C)CCCCCCOC(=O)c1ccc(C(=O)OCCCCCCC(C)C)c(C(=O)OCCCCCCC(C)C)c1`, the compound was called inactive.

One may read the AC50 as the midpoint of the concentration-response curve, whichever way the signal moves. Regarding `O=C(OC[C@H]1O[C@@H](OC(=O)c2cc(O)c(O)c(OC(=O)c3cc(O)c(O)c(O)c3)c2)[C@H](OC(=O)c2cc(O)c(O)c(OC(=O)c3cc(O)c(O)c(O)c3)c2)[C@@H](OC(=O)c2cc(O)c(O)c(OC(=O)c3cc(O)c(O)c(O)c3)c2)[C@@H]1OC(=O)c1cc(O)c(O)c(OC(=O)c2cc(O)c(O)c(O)c2)c1)c1cc(O)c(O)c(OC(=O)c2cc(O)c(O)c(O)c2)c1`, the AC50 was 9.46 µM (active).

For the compound `COc1ccc(-n2nc(C(F)F)cc2-c2ccc(S(C)=O)cc2)cc1` (stereo not given), the compound was called inactive.

For the compound `C=CCCCCCCCCC(=O)O`, the compound was called inactive.

As to `CC(=O)OC[C@H]1O[C@@](COC(C)=O)(O[C@H]2O[C@H](COC(C)=O)[C@@H](OC(C)=O)[C@H](OC(C)=O)[C@H]2OC(C)=O)[C@@H](OC(C)=O)[C@@H]1OC(C)=O`, the compound was classed as inactive.

Regarding `O=c1n(CC2CO2)c(=O)n(CC2CO2)c(=O)n1CC1CO1` (stereo not given), the compound was called inactive.

In the case of `CC(C)CCO`, the outcome was inactive.

With `O=C(O)c1cccc(N(Cc2cccnc2)c2ccc(OC(F)F)c(OC(F)F)c2)c1`, the compound was classed as inactive.

Turning to `CCN(C(=O)c1cc(C)cc(OC[C@H](C)Nc2ccncc2)c1)C(C)C`, the compound was classed as inactive.

On to `O=P(OC(CCl)CCl)(OC(CCl)CCl)OC(CCl)CCl`, for which the AC50 is 79.1 µM (active).

For `COCCOc1cc2cc(C(=O)NC3CCN(C(C)C)CC3)n(CC(=O)Nc3ccc(Cl)cn3)c2cn1`, the call was inactive.

`CC(C)c1cccc(C(C)C)c1N1C(=O)c2ccc(O)cc2C1=O`: the result was inactive.

As to `CC(C)=CCC/C(C)=C\CO`, the call was inactive.

In the case of `CC1=CC(=O)CC(C)(C)C1`, the compound was called inactive.

On to `CCc1cc(SCc2sc(-c3ccc(C(F)(F)F)cc3)nc2CN2CCN(c3ccc(OC)cc3)CC2)ccc1OCC(=O)O`, for which the AC50 is 5.72 µM (active).

Consider `CN(C)c1ccc(Cc2ccc(N(C)C)cc2)cc1`, for which the outcome was inactive.

Regarding `O=C(NS(=O)(=O)/C=C/c1ccccc1)c1ccc(F)cc1Cl`, the compound was classed as inactive.

`CCOC(=O)CC(CC(=O)OCC)(OC(C)=O)C(=O)OCC`: the call was inactive.

Consider `COc1cccc(-c2ccc(/C=C\CN3CCCCCC3)cc2Cl)c1`, for which the AC50 is 83.2 µM (active).

With `CC(C)=CCCC(C)CCO` (stereo not given), the call was inactive.

Take `O=c1[nH]c2ccc(S(=O)CCN3CCC(Cc4ccc(F)cc4)CC3)cc2o1` (stereo not given): the compound was classed as inactive.

For `CCOC(=O)COc1ccc2c(c1)CC(NCC(O)c1cccc(Cl)c1)CC2` (stereo not given), the outcome was inactive.

Consider `CC(C)=CCC/C(C)=C/CO`, for which the outcome was inactive.

Consider `Nc1nc2ncc(CNc3ccc(C(=O)N[C@@H](CCC(=O)O)C(=O)O)cc3)nc2c(=O)[nH]1`, for which the outcome was inactive.

For the compound `CC(C)CCCCCCCOC(=O)CCCCC(=O)OCCCCCCCC(C)C`, the compound was called inactive.

For `COC(=O)CC(=O)OC`, the compound was called inactive.

Regarding `CCCCCCc1ccc(O)cc1O`, the compound was classed as inactive.

For the compound `CC1(C)C(=O)N(Br)C(=O)N1Br`, the result was inactive.

Regarding `CC[C@H]1CC[C@H](NCc2cc3c(cc2OC)[C@H]2C[C@H]2C(=O)N3C)[C@H](c2ccccc2)N1`, the half-maximal activity concentration (AC50) was 50 µM (active).

On to `CCOc1cccc(-n2cc(C(=O)N3CCN(c4cc(C(=O)O)c5ccccc5c4)CC3)nc2-c2ccc(C)cc2)c1`, for which the AC50 was 35.7 µM (active).

On to `Nc1cccc(N)c1`, for which the compound was classed as inactive.

As for `CCCC(=O)OCC`, the call was inactive.

Turning to `COc1ccc(/C=C/S(=O)(=O)NC(=O)c2ccc(C)cc2Cl)cc1`, the compound was called inactive.

For the compound `CN(C)c1ccc(N=NS(=O)(=O)O)cc1`, the result was inactive.

In the case of `CCCN(C1CCN(C(=O)C2CCNCC2)CC1)[C@@H]1CCc2ccc(OC)cc2C1`, the concentration at half-maximal activity (AC50) was 83.5 µM (active).

Turning to `CC(C)CC(C)(O)C#CC(C)(O)CC(C)C` (stereo not given), the compound was classed as inactive.

Regarding `CC(C)=CCCC(C)=CC=O`, the compound was classed as inactive.

For the compound `COC(=O)c1c(Cl)c(Cl)c(C(=O)OC)c(Cl)c1Cl`, the result was inactive.
